Measurements taken from PubChem BioAssay (NCATS).
Results filed as inconclusive are left out. Where a call stands in place of a potency, no number is given. Values without a mark were called inactive. Active and inactive are the calls of the source. The call rests on the fitted dose curve; in most records, active means well fitted inhibition curve with a large enough effect; inconclusive means small, poorly fitted or top-dose-only effect; inactive means flat fitted curve, though single readings scatter.

Key:
[1] = target: Glutathione peroxidase 1 (Homo sapiens) (UniProt P07203); test: Primary qHTS Assay for Inhibitors of Recombinant Selenoprotein Glutathione Peroxidase 1 (GPX1) (AID 1845191)
Glutathione peroxidase 1 (Homo sapiens), sequence (P07203 whole entry, looked up): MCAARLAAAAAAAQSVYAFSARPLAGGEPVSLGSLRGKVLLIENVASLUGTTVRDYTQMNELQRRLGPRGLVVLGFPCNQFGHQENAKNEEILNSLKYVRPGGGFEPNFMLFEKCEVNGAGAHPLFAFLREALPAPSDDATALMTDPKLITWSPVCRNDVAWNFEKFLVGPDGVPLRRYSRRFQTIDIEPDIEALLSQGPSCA
Outline: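 GR-coupled assay: compounds preincubated 30 min at room temperature with GPX1, then reaction started with CHP; final 10 nM GPX1, 1 mM GSH, 0.5 mM CHP, 0.5 mM NADPH, 100 nM GR, 0.01% BSA, pH 7.5 Tris buffer. NADPH fluorescence (340/450 nm) read at 0 and 15 min.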

[2] = target: Phospholipid hydroperoxide glutathione peroxidase GPX4 (Homo sapiens) (UniProt P36969); test: Primary qHTS Assay for Inhibitors of Recombinant Selenoprotein Glutathione Peroxidase 4 (GPX4) (AID 1845192); on activity change, negative = inhibition: series mostly up to about 50 µM
Phospholipid hydroperoxide glutathione peroxidase GPX4 (Homo sapiens), sequence (P36969 whole entry, looked up): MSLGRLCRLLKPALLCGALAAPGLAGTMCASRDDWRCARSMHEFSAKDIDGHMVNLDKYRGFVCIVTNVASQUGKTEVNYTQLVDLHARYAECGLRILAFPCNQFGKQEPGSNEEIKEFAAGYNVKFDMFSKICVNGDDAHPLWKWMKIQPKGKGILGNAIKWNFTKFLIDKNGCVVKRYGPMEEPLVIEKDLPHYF
Outline: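 GR-coupled assay: recombinant GPX4 preincubated 30 min with compound at room temperature; final 200 nM GPX4, 1 mM GSH, 0.5 mM cumene hydroperoxide, 0.5 mM NADPH, 100 nM GR, 0.01% BSA, pH 7.5 Tris. NADPH fluorescence (340/450 nm) read at 0 and 15 min.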
Further: nearly all actives have a fitted effect of over 65% in size.

Structure (SMILES) | Potency [1] | Potency [2] | activity, negative = inhibition [1] | activity change, negative = inhibition [2]
CCCCCCCCCCCCCCCC[n+]1ccccc1 | inactive | inactive |  | 
CCC(CN)=C(c1ccccc1)c1ccccc1 | inactive | inactive |  | 
O=C(OCC(O)CO)c1ccccc1Nc1ccnc2c(C(F)(F)F)cccc12 (configuration not stated) | inactive | inactive |  | 
O=C(O)c1ccccc1S | inactive | inactive |  | 
CC(=O)Nc1ccc(S(=O)(=O)Nc2cc(C)on2)cc1 | inactive | inactive |  | 
CC[C@@H]([C@H](C)O)n1ncn(-c2ccc(N3CCN(c4ccc(OC[C@@H]5CO[C@@](Cn6cncn6)(c6ccc(F)cc6F)C5)cc4)CC3)cc2)c1=O | inactive | inactive |  | 
Cc1c(F)cc2c(=O)c(C(=O)O)cn3c2c1CCC3C (configuration not stated) | inactive | inactive |  | 
O=C(OCC(COC(=O)c1cccnc1)(COC(=O)c1cccnc1)COC(=O)c1cccnc1)c1cccnc1 | inactive | inactive |  | 
CC1(C)O[C@@H]2C[C@H]3[C@@H]4C[C@H](F)C5=CC(=O)C=C[C@]5(C)[C@@]4(F)[C@@H](O)C[C@]3(C)[C@]2(C(=O)CO)O1 | inactive | inactive |  | 
NCC[C@H](O)C(=O)N[C@@H]1C[C@H](N)[C@@H](O[C@H]2O[C@H](CN)[C@@H](O)[C@H](O)[C@@H]2O)[C@H](O)[C@@H]1O[C@H]1O[C@H](CO)[C@@H](O)[C@H](N)[C@@H]1O |  |  | -13.8% [at 0.4 µM] | -16.2% [at 0.409 µM]
CN(C)CCOC(c1ccccc1)c1ccc(Br)cc1 (configuration not stated) | inactive | inactive |  | 
Cc1ccc(C(=O)C(=O)O)cc1C | inactive | inactive |  | 
O=C(O)/C=C(\CC(=O)O)C(=O)O | inactive | inactive |  | 
Nc1ccc2cc3ccc(N)cc3nc2c1 | inactive | inactive |  | 
CO[C@@H]1[C@@H](O[C@@H]2O[C@H](C)[C@@H](O[C@H]3C[C@@](C)(O)[C@@H](O)[C@H](C)O3)[C@H](N(C)C)[C@H]2O)[C@@H](CC=O)C[C@@H](C)[C@@H](O[C@@H]2CC[C@H](N(C)C)[C@@H](C)O2)/C=C/C=C/C[C@@H](C)OC(=O)C[C@H]1OC(C)=O | inactive | inactive |  | 
Cc1ccc(Cl)c(OCC(O)CNC(C)(C)C)c1 (configuration not stated) | inactive | inactive |  | 

Structure (SMILES) | Potency [1] | Potency [2] | activity, negative = inhibition [1] | activity change, negative = inhibition [2]
CN(C(=O)C(Cl)Cl)c1ccc(OC(=O)c2ccco2)cc1 | inactive | inactive |  | 
CC(C)=CCC/C(C)=C/CC/C(C)=C/CCC(=O)OC/C=C(\C)CCC=C(C)C | inactive | inactive |  | 
CC1(C)O[C@@H]2C[C@H]3[C@@H]4CCC5=CC(=O)C=C[C@]5(C)[C@@]4(F)[C@@H](O)C[C@]3(C)[C@]2(C(=O)CO)O1 | inactive | inactive |  | 
CCCc1ccc(OCC(=O)N2CCN(C(=O)COc3ccc(CCC)cc3OC)CC2)c(OC)c1 | inactive | inactive |  | 
CCCCCCOC(=O)NC(=N)c1ccc(NCc2nc3cc(C(=O)N(CCC(=O)OCC)c4ccccn4)ccc3n2C)cc1 | inactive | inactive |  | 
O=C(O)C(=O)Nc1cccc(-c2nn[nH]n2)c1 | inactive | inactive |  | 
O=C1NC(c2ccccc2)(c2ccccc2)C(=O)N1COP(=O)(O)O | inactive | inactive |  | 
C[C@H]1NCc2cc(-c3ccc4c(=O)c(C(=O)O)cn(C5CC5)c4c3OC(F)F)ccc21 | inactive | inactive |  | 
Cc1oc(=O)oc1COC(=O)[C@@H]1N2C(=O)[C@@H](NC(=O)[C@H](N)c3ccccc3)[C@H]2SC1(C)C | inactive | inactive |  | 
Nc1c(I)cc(I)c(C(=O)N(CCC(=O)O)c2ccccc2)c1I | inactive | inactive |  | 
CCN(CC)CC(=O)OCC(=O)[C@@]1(O)CC[C@H]2[C@@H]3CCC4=CC(=O)CC[C@]4(C)[C@H]3[C@@H](O)C[C@@]21C | inactive | inactive |  | 
CCCCC(=O)OCC(=O)[C@H]1[C@H](C)C[C@H]2[C@@H]3C[C@H](F)C4=CC(=O)C=C[C@]4(C)[C@@]3(F)[C@@H](O)C[C@@]21C | inactive | inactive |  | 
CC(=O)Nc1c(I)c(NC(C)=O)c(I)c(C(=O)O)c1I | inactive | inactive |  | 
CC(=O)CC/C=C(\C)CC/C=C(\C)CC/C=C(\C)CCC=C(C)C | inactive | inactive |  | 
O=S(=O)(O)c1ccc2nc(-c3ccccc3)[nH]c2c1 | inactive | inactive |  | 
